Reference: PubChem BioAssay (EPA / NIEHS)
Records with an inconclusive call do not appear. Active and inactive are the calls of the source. Rule for the calls, unless noted: active = hit-call score of the fitted dose curve at least 0.9, where 1 is the maximum; inactive = score below 0.9.

Experiments:
DIO1 (gene 1733) = assay: CCTE_GLTED_hDIO1: CCTE's human Deiodinase 1 (DIO1) Inhibition Assay, Great Lakes Toxicology and Ecology Division (GLTED) Lab (AID 2283987; active = hit-call score of the fitted dose curve at least 0.9, where 1 is the maximum;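 note: isolated human DIO1 enzyme in a cell-free setup rather than cells; enzyme activity read as free iodide liberated from substrate via Sandell-Kolthoff colorimetry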)
In short: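 Cell-free human DIO1 enzyme was incubated with test chemical for 3 h, and iodide released from substrate was measured by Sandell-Kolthoff absorbance. Loss of signal versus DMSO baseline indicated inhibition; plates were run in triplicate.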

[1] = CCTE_Simmons_MITO_basal_resp_rate: CCTE's HepG2 Seahorse XF Respirometric Screening Assay at Basal Respiratory State, Simmons Lab (AID 2284001); details: actives raise or lower the signal
In short: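 HepG2 respirometry; 7-pt titration 125 nM–100 uM final; kinetic OCR at 6 min intervals for 72 min; n=3 biological, technical singles; DMSO baseline, gain or loss fit; fenpyroximate (decrease) and 2,4-DNP (increase) controls.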

[2] = CCTE_Simmons_MITO_max_resp_rate: CCTE's HepG2 Seahorse XF Respirometric Screening Assay at Maximal Respiratory State [uncoupled], Simmons Lab (AID 2284002); details: actives raise or lower the signal
In short: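 HepG2 oxygen consumption was read on a Seahorse XF96 after FCCP uncoupler injection, following test compound injection; 7 concentrations, 125 nM–100 uM final, three biological replicates. Bidirectional fitting against DMSO vehicle baseline.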

[3] = CCTE_Simmons_MITO_inhib_resp_rate: CCTE's HepG2 Seahorse XF Respirometric Screening Assay at Inhibited Respiratory State [full ETC block], Simmons Lab (AID 2284006); details: actives raise or lower the signal
In short: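 Compound injected onto HepG2 cells (125 nM–100 uM final, 7 points); FCCP then rotenone/antimycin A added. Oxygen consumption read every 6 min (3 min mix, 3 min measure) for 72 min. Inhibited-state OCR fitted against DMSO.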

[4] = CCTE_Simmons_MITO_viability: CellTiter-Glo Viability Assessment for CCTE's HepG2 Seahorse XF Respirometric Screening Assay [post-hoc], Simmons Lab (AID 2284007; active = hit-call score of the fitted dose curve at least 0.9, where 1 is the maximum;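 for AC50: cells exposed to chemical for 90 min before the ATP read; actives lower ATP signal relative to DMSO baseline meaning reduced viability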)
In short: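 After the Seahorse oxygen-consumption sequence (basal, FCCP, rotenone/antimycin A; 72 min total), HepG2 viability was scored as ATP content by bioluminescence. Chemicals ran at seven concentrations up to 100 uM final for 90 min.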

[5] = CCTE_Harrill_HTTr_Viability_MCF7: CCTE's 6-hour Cell Viability Assessment for the High-Throughput Transcriptomics (HTTr) Platform, in MCF-7 cells cultured in DMEM + 10% fetal bovine serum, Harrill Lab (AID 2284010)
In short: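 Cells were dosed with chemicals in an eight-point dilution series, imaged 6 hours later for propidium iodide uptake, and the endpoint was analyzed by bidirectional fitting against DMSO as negative control.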

[6] = CCTE_Harrill_HTTr_Apoptosis_MCF7: CCTE's 6-hour Apoptosis Assessment for the High-Throughput Transcriptomics (HTTr) Platform, in MCF-7 cells cultured in DMEM + 10% fetal bovine serum, Harrill Lab (AID 2284011)
In short: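 MCF-7 cells in DMEM + 10% fetal bovine serum were exposed to chemicals for 6 hours over an eight-point dilution series. Caspase-3/7 activation was imaged by high content imaging with CellEvent Caspase 3/7 Green; bidirectional fitting used DMSO as baseline.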

[7] = biological target: Nucleoli Translocation, AR (gene 367) (UniProt P10275); assay: UPITT_HCI_U2OS_AR_TIF2_Nucleoli_Antagonist: University of Pittsburgh U2OS Androgen Receptor-Transcriptional Intermediary Factor 2 (AR-TIF2) Antagonism High Content Imaging Assay for Nucleoli Translocation (AID 2283997; active = hit-call score of the fitted dose curve at least 0.9, where 1 is the maximum)
In short: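 Measured quantity was AR-RFP fluorescence localized to nucleoli in engineered U2OS cells also bearing TIF2-GFP, acquired on automated high-content imagers. Primary testing used 20 uM compound; actives were confirmed in triplicate wells.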

[8] = biological target: Ratio of Nucleoli Translocation and Cytoplasm, AR (gene 367) (UniProt P10275); assay: UPITT_HCI_U2OS_AR_TIF2_Nucleoli_Cytoplasm_Ratio_Antagonist: University of Pittsburgh U2OS Androgen Receptor-Transcriptional Intermediary Factor 2 (AR-TIF2) Antagonism High Content Imaging Assay for Ratio of Nucleoli Translocation and Cytoplasm (AID 2283999; active = hit-call score of the fitted dose curve at least 0.9, where 1 is the maximum;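 note: antagonists lower the DHT-driven ratio of nucleolar to cytoplasmic red signal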)
In short: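 Human osteosarcoma U2OS line, AR fused to RFP, coactivator TIF2 fused to GFP. Cpds 20 uM final, 0.2% DMSO (screen); 0.195–50 uM final, 0.5% DMSO (CRC). Endpoint: nucleoli/cytoplasm red signal ratio, DHT as baseline, loss-of-signal antagonist mode.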

[9] = biological target: Ratio of Nucleoli Translocation and Cytoplasm, AR (gene 367) (UniProt P10275); assay: UPITT_HCI_U2OS_AR_TIF2_Nucleoli_Cytoplasm_Ratio_Agonist: University of Pittsburgh U2OS Androgen Receptor-Transcriptional Intermediary Factor 2 (AR-TIF2) Agonism High Content Imaging Assay for Ratio of Nucleoli Translocation and Cytoplasm (AID 2284000; active = hit-call score of the fitted dose curve at least 0.9, where 1 is the maximum;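 note: hits raise the red nucleolar to cytoplasm ratio above vehicle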)
In short: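 Read-out first: nucleolar-to-cytoplasm ratio of red (AR-RFP) signal, quantified by high-content imaging in U2OS cells co-expressing TIF2-GFP. Activity is scored as signal increase over DMSO. Single-point screening used 20 uM final (0.2% DMSO).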

[10] = CCTE_Shafer_MEA_acute_spike_number: CCTE's Neural Acute Assay for Total Number of Spikes, Shafer Lab (AID 2284008);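 note: curve fitted for decrease in spike count so AC50 reflects inhibitors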
In short: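 Primary rat cortical neurons on 16-electrode MEA wells; on DIV 13 or 15, 40-min baseline then 40-min recording with compound (0.03-40 uM) at 37 C. Spikes detected at 8x rms noise; percent change versus baseline, DMSO as negative control.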

[11] = CCTE_Shafer_MEA_acute_firing_rate_mean: CCTE's Neural Acute Assay for Mean Firing Rate, Shafer Lab (AID 2284009);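 note: analyzed for loss of signal so actives lower firing rate relative to DMSO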
In short: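 Percent change in well-mean firing rate was derived from extracellular spikes detected at 8x rms noise (300-5000 Hz band-pass) before and after a 40-min compound exposure. Cultures were primary rat cortical neurons, tested at 0.03-40 uM.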

[12] = CCTE_Harrill_HTTr_CellCount_MCF7: CCTE's Cell Proliferation Assessment for the High-Throughput Transcriptomics (HTTr) Platform, Harrill Lab (AID 2284012; active = hit-call score of the fitted dose curve at least 0.9, where 1 is the maximum;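 note: count of Hoechst-stained nuclei per well by high-content imaging in MCF-7 cells; cells exposed to compound for six hours; intended direction is loss of nuclei count meaning fewer cells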)
In short: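 Chemicals in eight-point dilution series are added to MCF-7 cells for six hours, nuclei are stained with Hoechst and imaged, and per-well nuclei counts are fitted in both directions relative to DMSO controls.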

[13] = CCTE_Shafer_MEA_acute_burst_number: CCTE's Neural Acute Assay for Single-Electrode Bursts, Shafer Lab (AID 2284013)
In short: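 Spontaneous network activity of primary rat cortical neurons was recorded extracellularly on microelectrode arrays at 37 C, with 40-min periods before and during exposure to 0.03-40 uM compound on DIV 13 or 15.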

[14] = CCTE_Shafer_MEA_acute_burst_duration_mean: CCTE's Neural Acute Assay for Mean Burst Duration, Shafer Lab (AID 2284014);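 note: hits are decreases in mean burst duration relative to DMSO controls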
In short: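 Read-out is the per-well percent change in mean burst duration (first to last spike within a single-electrode burst) between 40-min recordings before and after compound. Cultures were primary rat cortical neurons on MEAs, dosed at 0.03-40 uM on DIV 13 or 15.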

[15] = CCTE_Shafer_MEA_acute_per_burst_spike_number_mean: CCTE's Neural Acute Assay for Average Number of Spikes Per Burst, Shafer Lab (AID 2284015);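 note: hits are decreases in mean spikes per burst versus baseline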
In short: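 Rat primary cortical neurons on 48-well MEAs (DIV 13 or 15) were treated with 0.03-40 uM compound at 37 C. Mean spikes per burst over 40 min were recorded before and after exposure and expressed as percent change from baseline, relative to DMSO.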

[16] = CCTE_Shafer_MEA_acute_interburst_interval_mean: CCTE's Neural Acute Assay for Mean Interburst Interval, Shafer Lab (AID 2284016);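 note: percent change of mean interburst interval versus each well's own pre-dose baseline; curves fitted for decrease in interburst interval relative to DMSO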
In short: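 Rat primary cortical neurons on 48-well MEAs at DIV 13 or 15 were exposed acutely to 0.03-40 uM. Spikes detected at 8x rms noise, 37 C. Mean interburst interval from 40 min recordings expressed as percent change from 40 min pre-treatment baseline.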

[17] = CCTE_Shafer_MEA_acute_burst_percentage_mean: CCTE's Neural Acute Assay for Percentage of Spikes in a Burst, Shafer Lab (AID 2284017);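 note: curve fitted for loss of signal so potency reflects decreased burst percentage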
In short: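 Primary rat cortical neurons on 48-well MEA plates, treated on DIV 13 or 15 at 0.03-40 uM. Spikes detected at 8x rms noise at 37C; percent change from 40-min baseline to 40-min post-dose recording, fitted versus DMSO.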

[18] = biological target: Nucleoli Translocation, AR (gene 367) (UniProt P10275); assay: UPITT_HCI_U2OS_AR_TIF2_Nucleoli_Agonist: University of Pittsburgh U2OS Androgen Receptor-Transcriptional Intermediary Factor 2 (AR-TIF2) Agonism High Content Imaging Assay for Nucleoli Translocation (AID 2283998; active = hit-call score of the fitted dose curve at least 0.9, where 1 is the maximum)
In short: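 Cells express human AR fused to red fluorescent protein and TIF2 fused to GFP. Red fluorescence in the nucleolar region was quantified by high-content imaging and fitted as gain-of-signal against a DMSO baseline. Compounds were tested at 0.195 to 50 uM final (0.5% DMSO).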

[19] = CCTE_Harrill_HTTr_Apoptosis_PRF_DMEM_24hr: (Pilot) CCTE's 24-hour Apoptosis Assessment for the High-Throughput Transcriptomics (HTTr) Platform, in MCF-7 cells cultured in phenol red-free DMEM + 10% charcoal-stripped fetal bovine serum, Harrill Lab (AID 2283986)
In short: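 MCF-7 cells in phenol red-free DMEM with 10% charcoal-stripped FBS, exposed 24 h across an eight-point dilution series. Caspase-3/7 activation imaged with CellEvent Green by high content imaging; bidirectional fitting against DMSO.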

Measured: AC50

Chain of Ratio of Nucleoli Translocation and Cytoplasm, AR (gene 367) (P10275 whole entry, looked up, the tested form may be a part): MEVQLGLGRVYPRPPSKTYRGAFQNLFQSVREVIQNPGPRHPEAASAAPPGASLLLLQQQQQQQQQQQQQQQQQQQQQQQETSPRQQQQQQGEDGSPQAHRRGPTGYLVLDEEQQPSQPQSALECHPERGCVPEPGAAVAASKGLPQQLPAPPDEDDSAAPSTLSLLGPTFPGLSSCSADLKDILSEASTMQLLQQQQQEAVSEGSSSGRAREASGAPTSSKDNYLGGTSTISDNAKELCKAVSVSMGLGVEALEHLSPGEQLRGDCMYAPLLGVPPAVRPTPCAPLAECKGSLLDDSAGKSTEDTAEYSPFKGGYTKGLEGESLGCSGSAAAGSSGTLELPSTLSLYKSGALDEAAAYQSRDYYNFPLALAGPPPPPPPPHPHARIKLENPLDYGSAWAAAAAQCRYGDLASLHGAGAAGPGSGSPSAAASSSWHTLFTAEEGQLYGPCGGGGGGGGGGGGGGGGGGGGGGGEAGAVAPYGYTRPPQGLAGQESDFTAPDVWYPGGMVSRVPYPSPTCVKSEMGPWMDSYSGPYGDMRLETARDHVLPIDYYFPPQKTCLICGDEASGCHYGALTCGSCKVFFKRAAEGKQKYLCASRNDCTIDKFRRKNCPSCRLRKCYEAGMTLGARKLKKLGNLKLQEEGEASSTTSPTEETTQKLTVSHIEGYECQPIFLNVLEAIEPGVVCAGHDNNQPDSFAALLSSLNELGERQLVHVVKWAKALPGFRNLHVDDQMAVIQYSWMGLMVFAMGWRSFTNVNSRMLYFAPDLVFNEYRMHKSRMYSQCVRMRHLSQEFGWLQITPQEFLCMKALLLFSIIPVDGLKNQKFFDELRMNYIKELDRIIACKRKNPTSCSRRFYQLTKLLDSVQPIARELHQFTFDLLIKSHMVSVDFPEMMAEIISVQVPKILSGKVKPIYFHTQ
Chain of Nucleoli Translocation, AR (gene 367) (P10275 whole entry, looked up, the tested form may be a part): as above

CC(C)(C)c1csc(-c2cc3cc(OCc4ccccc4CC(=O)O)ccc3o2)n1
inactive: [5] | [6]
active: DIO1 (gene 1733) 100 µM | [1] 4.24 µM | [2] 4.72 µM | [3] 4.67 µM | [4] 50 µM

CN(C[C@@H](CC[N+]12CCC(C3CCCCC3)(CC1)CC2)c1ccc(Cl)c(Cl)c1)C(=O)c1cc(C(F)(F)F)cc(C(F)(F)F)c1
inactive: [12] | [16]
active: DIO1 (gene 1733) 57.6 µM | [7] 50 µM | [8] 29.6 µM | [9] 50 µM | [10] 0.273 µM | [11] 0.273 µM | [5] 78.6 µM | [6] 42.5 µM | [13] 0.249 µM | [14] 1.19 µM | [15] 1.14 µM | [17] 8.36 µM

O=C1c2ccccc2C(=O)N1CCc1noc(-c2ccc(CN3CCCCCC3)s2)n1
inactive: [3] | [4] | [5] | [6] | [12]
active: [1] 57.5 µM | [2] 39.8 µM

CCN(CC)C(=O)c1cc(S(=O)(=O)Cc2ccccc2)c(N2CCC(c3ccccc3)CC2)cc1N(CC)CCN(C)C
active: DIO1 (gene 1733) 40 µM | [10] 3.04 µM | [11] 3.04 µM | [14] 0.553 µM | [15] 1.54 µM | [17] 13 µM
inactive: [5] | [6] | [12] | [13] | [16]

COc1cc(C(=O)NC2CCN(C)CC2)ccc1Nc1ncc2c(n1)N(C1CCCC1)CC(F)(F)C(=O)N2C
inactive: [7] | [8] | [9] | [5] | [6] | [12] | [13]
active: [18] 46.5 µM | [10] 7.05 µM | [11] 7.05 µM | [14] 1.85 µM | [15] 29.9 µM | [16] 3.83 µM | [17] 15 µM

CC(C)(O)c1ccc(CNC(=O)c2cccnc2Oc2ccc3nonc3c2)cc1
inactive: [1] | [2] | [3] | [4] | [5] | [6]

CC1(C)NC(=O)N(c2ccc([N+](=O)[O-])c(C(F)(F)F)c2)C1=O
active: [1] 37.2 µM | [2] 33.8 µM
inactive: [19] | [3] | [4] | [5] | [6]

CCCCCCCCCC(=O)O
inactive: [7] | [8] | [9] | [2] | [3] | [4] | [5] | [6] | [12]
active: [1] 23.2 µM
